Rows were chosen to be rich in hits. Some 7.9% of all compounds tested hit in one or more screens of this group.
FMDV antiviral – High Throughput Screening for Foot and Mouth Disease Virus Antivirals; FMDV antiviral cell-based qHTS; Potency, µM (series often up to 57.9 µM), actives largely listed as inhibitors; 1.2% of 410,000 active; AID 1159524, 2015; calls by dose curve; tested in HEK293T cells; also: read-out not given here; nearly all actives have a fitted effect of over 45% in size
HCV inh – qHTS Assay for Inhibitors of Hepatitis C Virus (HCV); AID 651820, 2012; Potency, µM (titrated, usually from 41.8 µM), most hits filed as inhibitors; 3.4% of 340,000 active; Huh7.5.1 HCVcc-Cre infection, luciferase reporter, 44 h; active = well fitted inhibition curve with a large enough effect; inconclusive = small, poorly fitted or top-dose-only effect, or another doubt; inactive = no such curve, though single readings can be large or run the other way
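Cells seeded at 1,000/well and cultured 4 h, then compounds added followed by HCVcc-Cre virus (~0.5 moi). After 44 h further culture, luciferase substrate was added, plates held 15 min at room temperature, and luminescence read for 15 sec.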
HCMV inh – qHTS Assay for inhibitors of the human cytomegalovirus (HCMV) | HFF cells, HCMV-luciferase reporter, 72 h; hits give low values | 4.5% of 410,000 active | activity change, negative = inhibition, % at 57.5 µM | AID 1259415, 2018; in the data active = activity change below about -60%; inconclusive = no clear call, values can overlap the other calls; inactive = above about -39%
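Screen run at 2 compound doses on HFFs infected with reporter HCMV, MOI 1 PFU/cell. Luciferase activity from cell lysates at 72 h post infection gave inhibition relative to buffer-only and Salinomycin wells.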
LASV entry inh – qHTS for Inhibitors of binding or entry into cells for Lassa Virus | 1.2% of 300,000 active | Lassa virus pseudotype entry inhibition, cell reporter | AID 540256, 2011 | Potency, µM (series often up to 37.9 µM), actives largely listed as inhibitors; calls by dose curve; tested in HEK293 cells; also: nearly all actives have a fitted effect of over 50% in size
Marburg entry inh – qHTS for inhibitors of binding or entry into cells for Marburg Virus. 1.8% of 300,000 active. Marburg virus pseudotyped entry inhibition, cell reporter. Potency, µM (highest dose often 37.8 µM), usual class: inhibitors; calls by dose curve; tested in HEK293 cells
A number is an active result; i = inactive; ? = inconclusive; nt = no result given; + = active, no number; ! = not confirmed by another sample.

SMILES | FMDV antiviral | HCV inh | HCMV inh | LASV entry inh | Marburg entry inh
O=C1NCC2=C1C(c1ccc(Br)cc1)Nc1ccccc1N2 (centres undefined) | i | i | i | i | i
CCSC1=NC(C)(C)C=C(/C=C/c2ccc(Cl)cc2Cl)N1 | ? | ? | i | ? | ?
CC1=C[C@]23OC(C)(C)C[C@@]2(C)C[C@H](C)C3=CC1=O | nt | nt | i | nt | nt
CC(C)CC1NC(=S)N(Cc2ccccc2)C1=O (centres undefined) | i | ? | -100 | i | ?
O=C1C=C(C#Cc2ccccc2)C[C@@H](c2ccc(F)cc2)C1 | ? | nt | i | nt | nt
CCC(C)C(=O)OC1CCC=C2C=CC(C)C(CCC3CC(O)CC(=O)O3)C21 (centres undefined) | i | i | -97 | i | i
Cc1ccc(-c2cn3c(=O)cc(C)[nH]c3n2)cc1 | i | i | i | 15µM | i
CC(C)CON=C1C[C@@H](O)[C@@H](O)[C@@H]2[C@H]3C(=O)N(C4CCCCC4)C(=O)[C@@H]3CC[C@@H]12 | nt | nt | nt | i | i
COc1ccc(Nc2nc(-c3sc(C)nc3C)cs2)cc1 | ? | 8.9µM | ? | nt | nt
O=C(CSc1nc2c(sc3ccccc32)c(=O)n1CCCC(=O)NC1CCCC1)Nc1ccc(F)cc1 | i | nt | i | i | i
CC1(C)CC2CC(C)(CN2C(=O)c2cc(-c3ccc(O)cc3)on2)C1 (centres undefined) | i | i | -60.7 | ? | ?
COc1ccc(Cl)c(Cn2c(NCCN)nc3c2c(=O)n(C)c(=O)n3C)c1 | i | nt | i | i | i
Cc1cc(C)cc(N=c2c([N+](=O)[O-])nn(-c3ccc4c(c3)OCCO4)n2O)c1 | i | ? | i | ? | ?
COC(=O)CCCC1=CC2=C(c3ccccc3)C(=O)C(C)(OC(=O)C3CCCC3)C(=O)C2=CN1C1CC1 (centres undefined) | i | i | -61 | nt | nt
COc1ccc(C(O)c2ncc(-c3ccccc3)[nH]2)c(OC)c1 (centres undefined) | i | nt | -67 | nt | nt
O=C(Nc1cccc(Cl)c1)Nc1cccc(Cl)c1 | i | i | ? | i | ?
Cc1ccc(N(CC(=O)NCCc2ccccc2)C(=O)CCC(=O)Nc2cc(C)ccn2)cc1 | i | i | i | ? | i
O=C(CSc1nc2c(c(=O)[nH]1)CN(Cc1ccc3c(c1)OCO3)CC2)Nc1ccccc1Cl | i | nt | i | i | i
Cc1cc(S(=O)(=O)NCCCn2ccnc2)c(C)cc1Cl | i | i | i | i | i
COCc1c(C(=O)N2CCCCCC2)cnn1-c1nccc(-c2cccs2)n1 | i | nt | nt | nt | nt
Cc1ccc(NC(=O)C2=C(C(=O)O)CCCC2)cc1F | i | i | i | i | i
S=C(Nc1ccc(Br)cc1Cl)N1CCCC1 | i | i | i | i | i
O=c1oc2ccccc2cc1-c1cn2cccnc2n1 | i | i | i | ? | ?
COc1cccc(-n2cnc3scc(-c4cccs4)c3c2=O)c1 | ? | 11µM | i | i | i
O=C(/C=C/c1ccc(S(=O)(=O)N2CCOCC2)cc1)N1CCN(c2ccc(F)cc2)CC1 | ? | i | -62.8 | ? | ?
SMILES | FMDV antiviral | HCV inh | HCMV inh | LASV entry inh | Marburg entry inh
COc1cccc(NS(=O)(=O)c2cc(-c3cnc(C4CC4)o3)ccc2C)c1 | i | nt | -88.9 | ? | nt
CCOC(=O)C(=CNc1ccc2c(c1)c1ccccc1n2CC)C(=O)OCC | i | 10µM | i | nt | nt
O=C(NCc1ccccc1)c1[nH]c(C(F)(F)F)nc1-c1ccccc1 | i | nt | i | nt | nt
CC(=O)N1c2ccc(S(=O)(=O)NCC3CCC(C(=O)Nc4cc(C)ccn4)CC3)cc2CC1C (centres undefined) | ? | ? | -91 | i | i
NC(=O)/C(=N\OC(=O)c1ccco1)c1nc(-c2ccc(Br)cc2)cs1 | i | ? | i | i | ?
c1ccc2cc(C3OCC4(CCCC4)CO3)ccc2c1 | i | nt | i | nt | nt
COc1ccc(CNS(=O)(=O)c2ccc3c(c2)CC(C)N3C(=O)C2CC2)cc1 (centres undefined) | i | 22µM | ? | i | ?
Cc1cccc(CC(=O)N[C@@H](Cc2ccccc2)C(O)c2nc3ccccc3[nH]2)c1 (some centres undefined) | nt | nt | i | nt | nt
Cn1c(CNC(=O)C(Cc2ccccc2)NC(=O)c2ccccc2F)cc(=O)n(C)c1=O (centres undefined) | i | i | i | nt | nt
O=C1CSC(=S)N1c1cccc(Br)c1 | ? | i | -77 | ? | ?
O=c1cccccc1NCc1ccccc1 | i | i | i | i | i
Cc1cccc(N2CCN(C(=O)c3cn(C)c(=O)c4c3c3ccccc3n4C)CC2)c1C | i | ? | i | 6.51µM | ?
COc1cccc(CNc2ccc(S(N)(=O)=O)cc2)c1OCc1ccccc1F | ? | ? | i | ? | ?
O=C(/C=C/c1cc(Br)ccc1O)c1ccco1 | ? | ? | -78.7 | nt | nt
O=C(NCC1CCCO1)c1cc2ccccc2cc1O (centres undefined) | i | i | i | ? | i
CC(C)(C)NC(=O)c1cccc(NC(=O)c2ccc(NC(=O)c3ccco3)cc2)c1 | nt | 2.5µM | i | ? | ?
Cc1ccc(C)c(S(=O)(=O)N2CCCOC2CNC(=O)C(=O)NCCC2=CCCCC2)c1 (centres undefined) | ? | i | -67 | ? | i
O=C(Nc1ccc2nc3n(c(=O)c2c1)CCCCC3)c1c(F)ccc([N+](=O)[O-])c1F | 10µM | 14.1µM | -100.4 | ? | 7.08µM
CCc1ccc(NC(=O)c2ccc(F)c(S(=O)(=O)N3CCN(c4cc(C)ccc4C)CC3)c2)cc1 | i | nt | ? | i | nt
O=C(Nc1ccc(Br)cc1)c1ccc(F)c(S(=O)(=O)NCc2cccs2)c1 | i | 5µM | -92 | 4µM | ?
COc1cccc(CNC(=O)C(NS(=O)(=O)c2ccc3c(c2)CCN3C(C)=O)C(C)C)c1 (centres undefined) | i | i | +! | i | ?
C#CCOCCOCCOCCNc1nc(N2CCN(C(=O)CCCCCCCCCCNC(=O)[C@H](CCCCN)n3cc(C)nn3)CC2)nc(N2CCN(C(=O)CCCCCCCCCCNC(=O)[C@@H]([C@H](C)CC)n3cc(CCCCCN)nn3)CC2)n1 | nt | 22.4µM | nt | nt | nt
Cc1cccc(N=C2NC(=O)/C(=C/c3cccn3C)S2)c1C | i | ? | ? | ? | 8.9µM
COc1cc(-c2nc3cnccn3c2Nc2ccc(C(C)C)cc2)ccc1O | 39.8µM | ? | -91.7! | ? | ?
CC(NC(=O)CCn1ccc2cc(S(=O)(=O)N3CCCC3)ccc21)c1ccccc1 (centres undefined) | i | i | i | nt | nt
CCc1ccc(NC(=S)NC2CCN(Cc3ccccc3)CC2)cc1 | i | ? | -77 | ? | ?
CN1CCN(c2nccc3[nH]c(-c4cccc(F)c4)nc23)CC1 | nt | nt | i | nt | nt
O=C(Nc1ccc(N2CCN(Cc3ccccc3F)CC2)cc1)c1ccc([N+](=O)[O-])o1 | ? | ? | -100 | i | ?
O=C(N/N=C/c1ccc(OCc2ccccc2)cc1)c1ccncc1 | i | i | i | nt | nt
O=C(Nc1ccc(CN2CCCCC2)cc1)Nc1ccc(Br)cc1Cl | i | 16µM | -62 | ? | 10µM

Screening results: PubChem, National Center for Advancing Translational Sciences (NCATS)
